“And” between values parts separate entries of the source, which are not always exact repeats. Equal entries are not always repeated. The panel holds about 83,000 compounds, 20% with a hit somewhere; the sample as a whole holds those more often.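 The test compound was applied at a single concentration to cells in 96-well plates for 48 hours, and percent growth was recorded.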 The source made the active and inactive calls. How the source made its calls: active means growth percent below 10; inactive means the rest.

For this assay, the system named is SNB-19 CNS. The assay can be described thus: NCI-60 one-dose screen, 48 h (100 = growth as untreated, 0 = no growth, -100 = all killed). The settings on record: 10 µM unless noted.
In the case of `CC1CCCC(=O)O1` (stereo unspecified), the growth is 111% (inactive). For `Cc1ccc(S(=O)(=O)NCN2C(=O)c3ccccc3C2=O)cc1` the value was 111% (inactive); for `O=C(N/N=C/c1cccc2ccccc12)C1CC1`, 98.8% (inactive) and 95.1% (inactive). Then `CN(C)CCCNC1=C(Cl)C(=O)c2ccccc2C1=O`, with 53.1% (inactive) and -9.85% (active).

For `COc1ccc2nc(Cl)cc(C)c2c1`, the growth is 98.1% (inactive) and 111% (inactive). `CN(C)c1ccc(C(=C2C=CC(=[N+](C)C)C=C2)c2ccccc2Cl)cc1`: the growth is -96.9% (active) and -95.6% (active). Then `OCc1ccccn1`, with 109% (inactive); and `Nc1ccccc1SC1CC(=O)N(c2cccc3ccccc23)C1=O` (stereo unspecified), with 96.7% (inactive). For `CC(=O)Nc1cccc2c1CCCC2` the value was 103% (inactive) and 104% (inactive); for `CCN1CCN(CCNc2nccc(-c3c(-c4cccc(O)c4)nc4sccn34)n2)S1(=O)=O`, 104% (inactive) and 117% (inactive); for `NC(=O)c1ccccc1OCC(O)CO` (stereo unspecified), 102% (inactive). `Nc1ccccc1Nc1ccccc1`: the growth is 97.9% (inactive) and 105% (inactive). `N/C(=N\N=C\c1ccc2c(c1)OCO2)N/N=C\c1ccc2c(c1)OCO2`: the growth was 108% (inactive) and 92.1% (inactive). For `N#C/C(=C/c1c(O)ccc2ccccc12)C(N)=O` the value was 109% (inactive). Then `Oc1ccc(/C=C/c2ccccc2)cc1`, with 84.1% (inactive) and 91.2% (inactive); and `COc1ccc2ccccc2c1/C=N/N1CCCCC1`, with 88.1% (inactive); and `O=C(Nc1cccc(-n2ccc3c(NC(=O)c4ccccc4)nccc32)c1)c1ccc(Cl)c(C(F)(F)F)c1`, with 13.8% (inactive) and 55.4% (inactive). For `CCOc1ccc(Nc2c3ccccc3nc3ccccc23)cc1` the value was 91.1% (inactive) and 44.3% (inactive) and 35.2% (inactive). On to `CCOc1ccc2cc(-c3nn(CC4CCN(C)CC4)c4ncnc(N)c34)ccc2c1`, for which the growth is 92.8% (inactive) and 68.3% (inactive). On to `C[N+](C)(C)CN1C(=O)c2ccccc2C1=O`, for which the growth is 98.5% (inactive). For `S=C(S)N1CCCC1` the value was 99.1% (inactive) and 100% (inactive); for `O=C1C2=C(C(=O)c3ccccc31)C(O)(S(=O)(=O)O)C(O)(S(=O)(=O)O)C1N=CC=CC21` (stereo unspecified), 43.8% (inactive) and 48.5% (inactive).

For the molecule `Cc1cc(O)c2c(c1)C(=O)c1cc(O)cc(O)c1C2=O`, the growth is 82.5% (inactive) and 94.2% (inactive). With `CCN(CC)CCC(CNc1ccnc2cc(Cl)ccc12)c1ccc(OC)cc1` (stereo unspecified), the growth was 98.5% (inactive) and 92.2% (inactive).

Turning to `O=[N+]([O-])c1ccc2nc3c4ccccc4c4ccccc4c3nc2c1`, the growth is 89.2% (inactive). For `COc1cc2nc(N3CCC[C@@H](NC(=O)C4COc5ccccc5O4)C3)nc(N)c2cc1OC` (stereo partly specified) the value was 107% (inactive) and 102% (inactive). In the case of `NC(=S)NN=C1CCC(C2CCCCC2)CC1` (stereo unspecified), the growth was 96% (inactive) and 102% (inactive).

As to `CCOC(=O)c1sc(N)nc1-c1ccccc1`, the growth is 109% (inactive). For `Cc1ccc2nc3c(nc2c1)-c1cccc2cccc-3c12` the value was 100% (inactive). For `CC(C)N=c1cc2n(-c3ccc(Cl)cc3)c3ccccc3nc-2cc1Nc1ccc(Cl)cc1` the value was 49.1% (inactive) and 60.7% (inactive) and 36.4% (inactive).

`CCN(CC)CCCC(C)Nc1ccnc2cc(Oc3ccccc3)ccc12` (stereo unspecified): the growth is 83.5% (inactive) and 94.5% (inactive). `CN1C(=O)C(N=Nc2ccc([N+](=O)[O-])cc2)SC1=S` (stereo unspecified): the growth was 69.4% (inactive) and 81.4% (inactive). Take `COc1ccccc1NC(=O)OCC#CCOC(=O)Nc1ccccc1OC`: the growth is 104% (inactive) and 88.7% (inactive). As to `O[C@H](c1cc(C(F)(F)F)nc2c(C(F)(F)F)cccc12)[C@@H]1CCCCN1`, the growth is 60.1% (inactive) and 65.9% (inactive). `N#C/C(=C1C=C/C(=N/O)C(Br)=C/1)c1ccccc1`: the growth is 94.9% (inactive).

For `CC1=C[C@H]2c3c(c(O)c(O)c4oc5cc(O)cc(O)c5c(=O)c34)[C@H](c3cc(O)c(O)c4oc5cc(O)cc(O)c5c(=O)c34)[C@H]2C(C)(C)C1`, the growth is 13.3% (inactive) and -11.3% (active).
